# Results: the supplement of paper PMC10849652
# Targets with a hit are over-represented here; the source holds about 7,900 in all. About 0.6% of all pairs of compound and target were hits. Values without a mark were called inactive.
# How the values were obtained:
# Assay in all cases: log2 fold change, soluble protein after heating vs DMSO (PISA); higher = thermal stabilisation; K562 cells, 10 uM, 30 min; active = over 0.2 and 3.5 SD of the protein, either way, in both replicates (recomputed)
# [1] = compound: C#Cc1cccc(Nc2ncnc3cc(OCCOC)c(OCCOC)cc23)c1 [erlotinib]
# Method in brief: (§1)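 K562 cells at 2×10^6 cells/mL were treated with 10 μM compound for 30 min. Aliquots were heated for 3 min across 48°C-58°C, pooled, and extracted in PBS with 0.5% NP-40 at 4°C; soluble protein was the supernatant after 21,000xg for 90 min. Soluble protein was quantified by TMTpro 16plex LC-MS/MS with channel sums equalised, and reported as log2 fold change in thermal stability against DMSO controls, with values from duplicates.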
# [2] = compound: C/C(=N\NC(=O)C1=CC(=CC=C1)S(=O)(=O)N2CCOCC2)/C3=C(C=CC(=C3)Cl)O
# Method in brief: as §1
# [3] = compound: C1=CC(=C(C=C1Cl)C2=NC3=NC=CN=C3C(=N2)NC4=CC=NC=C4)F
# Method in brief: as §1
# [4] = compound: C1=CC(=CC=C1C2=NC3=C(N2)C=C(C=C3)C(=O)N)OC4=CC=C(C=C4)Cl
# Method in brief: as §1
# [5] = compound: C1=CC2=C(C=CC(=C2)/C=C\3/C(=O)NC(=NCC4=CC=CS4)S3)N=C1
# Method in brief: as §1
# [6] = compound: C1=CC2=NC=CN=C2C=C1/C=C/3\C(=O)NC(=O)S3
# Method in brief: as §1
# [7] = compound: C1=CC=C(C=C1)C2=NC(=C(N2)C3=CC=NC=C3)C4=CC(=C(C=C4)Cl)O
# Method in brief: as §1
# [8] = compound: C1=CC=C2C(=C1)C3=NNC4=CC=CC(=C43)C2=O
# Method in brief: as §1
# [9] = compound: C1CCN(C1)C(=O)NC2=CC=CC(=C2)NC3=NC=C(C(=N3)NCCC4=CN=CN4)Br
# Method in brief: as §1
# [10] = compound: C1CN(CCC1(CC2=CC=C(C=C2)Cl)N)C3=NC=NC4=C3C=CN4
# Method in brief: as §1
# Sequence of UniProt Q9Y2V0 (Q9Y2V0 whole entry, looked up): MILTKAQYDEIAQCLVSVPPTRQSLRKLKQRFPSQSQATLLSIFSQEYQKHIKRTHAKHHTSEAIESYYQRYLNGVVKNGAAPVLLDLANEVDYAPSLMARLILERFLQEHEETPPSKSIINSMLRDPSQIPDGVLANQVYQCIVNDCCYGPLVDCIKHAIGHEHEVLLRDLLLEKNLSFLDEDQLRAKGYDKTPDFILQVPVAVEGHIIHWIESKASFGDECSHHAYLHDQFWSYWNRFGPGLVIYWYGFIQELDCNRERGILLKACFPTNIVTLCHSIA
# Sequence of UniProt O95628 (O95628 whole entry, looked up): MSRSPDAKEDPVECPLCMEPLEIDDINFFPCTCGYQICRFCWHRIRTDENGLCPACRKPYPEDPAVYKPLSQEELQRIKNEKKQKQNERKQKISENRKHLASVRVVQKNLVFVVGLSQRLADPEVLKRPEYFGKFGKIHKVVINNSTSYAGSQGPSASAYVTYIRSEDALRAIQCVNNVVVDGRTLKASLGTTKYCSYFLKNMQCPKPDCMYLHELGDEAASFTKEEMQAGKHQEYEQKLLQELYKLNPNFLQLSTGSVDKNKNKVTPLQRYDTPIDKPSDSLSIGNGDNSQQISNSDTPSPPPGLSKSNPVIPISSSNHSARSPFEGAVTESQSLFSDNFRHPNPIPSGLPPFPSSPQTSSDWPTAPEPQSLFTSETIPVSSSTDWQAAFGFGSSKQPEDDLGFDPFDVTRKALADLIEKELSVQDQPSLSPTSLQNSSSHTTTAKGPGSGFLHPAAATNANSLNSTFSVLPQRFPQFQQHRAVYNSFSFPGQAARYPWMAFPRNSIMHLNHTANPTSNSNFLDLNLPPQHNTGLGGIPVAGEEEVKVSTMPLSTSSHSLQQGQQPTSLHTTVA
# Sequence of UniProt Q9NRR8 (Q9NRR8 whole entry, looked up): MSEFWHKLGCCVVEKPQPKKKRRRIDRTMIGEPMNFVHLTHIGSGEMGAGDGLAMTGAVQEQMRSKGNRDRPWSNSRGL
# Sequence of UniProt Q9UHN6 (Q9UHN6 whole entry, looked up): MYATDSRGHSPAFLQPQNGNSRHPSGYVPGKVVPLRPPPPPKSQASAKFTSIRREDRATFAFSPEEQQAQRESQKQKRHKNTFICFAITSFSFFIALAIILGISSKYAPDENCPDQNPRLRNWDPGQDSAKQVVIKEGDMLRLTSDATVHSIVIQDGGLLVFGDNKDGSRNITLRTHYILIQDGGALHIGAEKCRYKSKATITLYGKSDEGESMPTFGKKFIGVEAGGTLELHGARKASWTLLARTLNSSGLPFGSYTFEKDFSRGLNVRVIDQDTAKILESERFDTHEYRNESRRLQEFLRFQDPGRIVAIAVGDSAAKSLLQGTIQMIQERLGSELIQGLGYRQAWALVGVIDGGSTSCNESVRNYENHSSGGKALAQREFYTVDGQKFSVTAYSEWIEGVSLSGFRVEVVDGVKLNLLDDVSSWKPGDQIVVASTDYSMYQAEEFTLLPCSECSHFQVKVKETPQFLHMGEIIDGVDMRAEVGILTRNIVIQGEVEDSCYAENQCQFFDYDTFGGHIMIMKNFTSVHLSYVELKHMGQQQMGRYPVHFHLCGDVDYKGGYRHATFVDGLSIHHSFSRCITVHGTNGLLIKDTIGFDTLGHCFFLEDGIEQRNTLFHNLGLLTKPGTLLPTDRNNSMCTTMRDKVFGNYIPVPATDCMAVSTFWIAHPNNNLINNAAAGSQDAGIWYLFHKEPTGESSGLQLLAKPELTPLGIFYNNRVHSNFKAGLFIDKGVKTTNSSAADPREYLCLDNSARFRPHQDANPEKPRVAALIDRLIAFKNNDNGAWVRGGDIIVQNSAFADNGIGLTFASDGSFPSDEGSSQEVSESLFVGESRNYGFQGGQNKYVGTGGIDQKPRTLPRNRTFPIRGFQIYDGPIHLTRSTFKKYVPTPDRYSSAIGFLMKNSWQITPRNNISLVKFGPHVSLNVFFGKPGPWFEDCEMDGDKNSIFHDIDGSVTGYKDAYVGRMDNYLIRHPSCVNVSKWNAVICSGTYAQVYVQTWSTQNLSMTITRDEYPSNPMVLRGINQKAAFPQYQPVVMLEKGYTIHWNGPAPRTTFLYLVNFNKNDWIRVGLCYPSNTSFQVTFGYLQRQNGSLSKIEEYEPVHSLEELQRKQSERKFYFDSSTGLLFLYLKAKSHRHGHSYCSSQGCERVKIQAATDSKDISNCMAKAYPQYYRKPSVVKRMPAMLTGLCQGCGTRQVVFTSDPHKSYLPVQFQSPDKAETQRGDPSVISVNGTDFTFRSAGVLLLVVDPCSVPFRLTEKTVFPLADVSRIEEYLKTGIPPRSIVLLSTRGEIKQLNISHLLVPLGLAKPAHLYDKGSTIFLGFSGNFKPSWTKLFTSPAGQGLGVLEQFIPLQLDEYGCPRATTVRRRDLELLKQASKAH
# Sequence of UniProt Q00537 (Q00537 whole entry, looked up): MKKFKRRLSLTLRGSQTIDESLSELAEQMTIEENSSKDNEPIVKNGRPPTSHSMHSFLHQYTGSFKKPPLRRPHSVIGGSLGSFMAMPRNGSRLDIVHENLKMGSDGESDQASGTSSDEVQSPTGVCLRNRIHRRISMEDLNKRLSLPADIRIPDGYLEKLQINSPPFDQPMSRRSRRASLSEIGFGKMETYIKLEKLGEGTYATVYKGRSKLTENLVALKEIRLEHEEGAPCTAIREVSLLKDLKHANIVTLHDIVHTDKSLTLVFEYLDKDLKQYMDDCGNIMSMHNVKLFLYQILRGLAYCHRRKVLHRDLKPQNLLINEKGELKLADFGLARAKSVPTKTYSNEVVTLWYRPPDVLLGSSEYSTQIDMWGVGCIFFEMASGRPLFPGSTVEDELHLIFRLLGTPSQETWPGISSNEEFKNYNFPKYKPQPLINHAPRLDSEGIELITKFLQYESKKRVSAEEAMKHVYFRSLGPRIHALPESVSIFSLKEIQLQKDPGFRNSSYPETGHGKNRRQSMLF
# Sequence of UniProt Q00535 (Q00535 whole entry, looked up): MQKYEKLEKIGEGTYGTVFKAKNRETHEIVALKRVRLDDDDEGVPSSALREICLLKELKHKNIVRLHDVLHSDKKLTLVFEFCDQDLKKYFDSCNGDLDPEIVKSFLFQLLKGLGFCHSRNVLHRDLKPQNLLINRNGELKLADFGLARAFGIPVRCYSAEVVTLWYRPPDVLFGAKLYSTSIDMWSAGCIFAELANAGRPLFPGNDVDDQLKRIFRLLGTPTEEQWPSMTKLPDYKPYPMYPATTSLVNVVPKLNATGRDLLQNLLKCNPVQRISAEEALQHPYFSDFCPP
# Sequence of UniProt Q8N1A6 (Q8N1A6 whole entry, looked up): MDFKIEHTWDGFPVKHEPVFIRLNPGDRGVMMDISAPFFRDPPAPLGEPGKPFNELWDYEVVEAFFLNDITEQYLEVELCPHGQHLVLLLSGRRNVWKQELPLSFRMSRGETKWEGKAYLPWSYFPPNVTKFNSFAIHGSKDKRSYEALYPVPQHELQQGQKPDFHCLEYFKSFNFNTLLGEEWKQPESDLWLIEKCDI
# Sequence of UniProt Q7KZN9 (Q7KZN9 whole entry, looked up): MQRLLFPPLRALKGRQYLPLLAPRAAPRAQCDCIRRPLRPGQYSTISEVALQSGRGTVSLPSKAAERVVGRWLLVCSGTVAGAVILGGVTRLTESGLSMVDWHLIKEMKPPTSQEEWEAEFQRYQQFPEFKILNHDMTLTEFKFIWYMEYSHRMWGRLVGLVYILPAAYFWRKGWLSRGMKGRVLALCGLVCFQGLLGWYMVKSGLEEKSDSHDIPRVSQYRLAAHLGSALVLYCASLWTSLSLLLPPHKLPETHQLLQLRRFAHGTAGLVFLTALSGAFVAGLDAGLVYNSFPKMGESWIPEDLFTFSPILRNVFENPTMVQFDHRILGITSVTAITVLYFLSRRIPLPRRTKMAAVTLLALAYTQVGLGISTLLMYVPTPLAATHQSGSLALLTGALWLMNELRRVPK
# Sequence of UniProt P35790 (P35790 whole entry, looked up): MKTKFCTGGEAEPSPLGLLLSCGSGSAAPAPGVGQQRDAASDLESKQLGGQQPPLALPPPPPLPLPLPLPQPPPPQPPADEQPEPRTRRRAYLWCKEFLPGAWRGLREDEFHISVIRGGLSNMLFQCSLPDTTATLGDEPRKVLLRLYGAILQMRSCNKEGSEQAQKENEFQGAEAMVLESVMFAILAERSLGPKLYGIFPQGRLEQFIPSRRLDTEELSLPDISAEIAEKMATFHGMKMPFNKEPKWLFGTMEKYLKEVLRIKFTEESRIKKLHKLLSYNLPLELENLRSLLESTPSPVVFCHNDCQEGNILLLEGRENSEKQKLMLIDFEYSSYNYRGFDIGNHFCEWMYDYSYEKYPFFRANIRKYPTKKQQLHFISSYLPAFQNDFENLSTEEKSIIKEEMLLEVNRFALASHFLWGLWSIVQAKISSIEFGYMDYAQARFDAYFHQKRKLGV
# Sequence of UniProt Q96MX0 (Q96MX0 whole entry, looked up): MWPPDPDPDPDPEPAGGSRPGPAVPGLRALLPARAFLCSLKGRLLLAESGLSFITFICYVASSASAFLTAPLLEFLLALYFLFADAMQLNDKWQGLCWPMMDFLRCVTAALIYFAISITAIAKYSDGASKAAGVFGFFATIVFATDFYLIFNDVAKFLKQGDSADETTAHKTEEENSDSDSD
# Sequence of UniProt Q86X95 (Q86X95 whole entry, looked up): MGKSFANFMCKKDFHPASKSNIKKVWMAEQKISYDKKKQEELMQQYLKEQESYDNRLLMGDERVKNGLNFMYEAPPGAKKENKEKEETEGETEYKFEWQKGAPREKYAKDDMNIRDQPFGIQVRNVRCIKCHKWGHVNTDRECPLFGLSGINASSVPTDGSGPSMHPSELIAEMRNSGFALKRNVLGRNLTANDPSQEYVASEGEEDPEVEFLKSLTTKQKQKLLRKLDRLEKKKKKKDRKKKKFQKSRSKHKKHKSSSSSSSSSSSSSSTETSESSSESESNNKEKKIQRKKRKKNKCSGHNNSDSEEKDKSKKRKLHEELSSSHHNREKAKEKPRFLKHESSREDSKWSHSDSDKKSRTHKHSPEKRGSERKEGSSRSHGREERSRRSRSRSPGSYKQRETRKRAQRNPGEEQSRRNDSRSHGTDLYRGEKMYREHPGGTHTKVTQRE
# Sequence of UniProt P24311 (P24311 whole entry, looked up): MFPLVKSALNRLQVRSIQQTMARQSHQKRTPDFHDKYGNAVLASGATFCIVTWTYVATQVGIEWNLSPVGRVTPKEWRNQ
Target,log2 fold change [1],log2 fold change [2],log2 fold change [3],log2 fold change [4],log2 fold change [5],log2 fold change [6],log2 fold change [7],log2 fold change [8],log2 fold change [9],log2 fold change [10]
CD55 isoform 7 (UniProt P08174),-0.065,-0.002,-0.031,0.036,-0.121,-0.015,0.011,-0.062,-0.079,0.008
CEMIP2 (UniProt Q9UHN6),0.076,0.018,-0.042,0.001,0.087,0.029,-0.071,-0.066,0.084,0.041
COX17 (UniProt Q14061),-0.032,-0.064,0.375,-0.009,0.035,,0.207,0.404,-0.117,0
CAV2 (UniProt P51636),-0.01,-0.066,,0.076,-0.018,-0.559,,0.057,0.025,-0.021
COX7B (UniProt P24311),-0.022,0.058,0.109,0.006,-0.081,0.057,,-0.009,0.085,0.016
CIR1 (UniProt Q86X95),-0.008,-0.035,-0.254,0.055,-0.054,-0.029,-0.144,-0.016,-0.008,0.002
CDC42SE1 (UniProt Q9NRR8),0.078,0.041,-0.005,0.014,0.021,0,-0.009,-0.207,0.023,-0.012
CDK19 (UniProt Q9BWU1),-0.2,-0.116,0.053,0.268,0.111,,-0.167,0.099,0.003,0.021
CDK17 isoform 2 (UniProt Q00537),0.086,0.008,0.059,-0.075,-0.123,-0.081,,0.064,,
CES2 isoform 4 (UniProt O00748),-0.05,-0.16,-0.264,-0.008,-0.06,-0.011,0.139,0.083,0.061,-0.087
CCNDBP1 (UniProt O95273),0.009,0.191,,0.105,-0.011,0.034,0.076,-0.122,-0.086,-0.068
CALCOCO2 isoform 4 (UniProt Q13137),-0.081,0.018,-0.08,0.059,0.022,-0.043,-0.003,-0.057,-0.016,-0.052
CHD4 isoform 2 (UniProt Q14839),0.042,0.103,-0.011,-0.007,0.029,0.034,0.044,-0.08,-0.047,-0.1
CMTM3 (UniProt Q96MX0),0.032,-0.055,0.166,-0.044,0.034,0.066,,-0.007,0.002,0.051
COX15 (UniProt Q7KZN9),-0.01,-0.008,0.067,-0.008,0.03,0.145,-0.009,-0.019,0.01,0.057
COG2 (UniProt Q14746),-0.082,-0.367,0.012,-0.026,0.478,,-0.223,-0.137,0.257,-0.065

Target,log2 fold change [1],log2 fold change [2],log2 fold change [3],log2 fold change [4],log2 fold change [5],log2 fold change [6],log2 fold change [7],log2 fold change [8],log2 fold change [9],log2 fold change [10]
CEBPZOS (UniProt A8MTT3),-0.017,0.084,,0.015,0.039,0.074,0.03,0.057,0.05,-0.03
CNTN4 (UniProt Q8IWV2),0.284,-0.641 (active),0.012,0.018,0.179,-0.095,0.05,0.097,-0.097,0.194
CDKN2AIP (UniProt Q9NXV6),0.017,-0.018,0,0.056,0.018,0.009,0.036,0.007,-0.006,-0.021
CDK5 (UniProt Q00535),-0.02,-0.009,0.041,-0.008,-0.014,0.052,-0.02,,0.017,0.038
CD84 (UniProt Q9UIB8),0.131,0.052,-0.027,0.099,0.01,,,0.033,-0.032,0.111
C15orf41 (UniProt Q9Y2V0),0.02,0.017,0.002,-0.033,-0.018,,0.001,-0.098,0.115,0.075
CENPE (UniProt Q02224),0.268,0.525,,-0.096,-0.875 (active),0.098,0.072,0.444,0.011,0.032
CDK5RAP1 (UniProt Q96SZ6),0.076,-0.555 (active),0.046,-0.025,0.134,-0.03,0.069,0.078,0.072,-0.029
C19orf54 (UniProt Q5BKX5),-0.094,-0.054,0.024,0.008,-0.005,,-0.024,0.026,-0.027,-0.543 (active)
C4orf33 (UniProt Q8N1A6),-0.026,0.023,0.052,0.138,0.072,-0.287 (active),-0.092,0.016,0.017,0.06
CLN8 (UniProt Q9UBY8),0.012,0.198,,0.01,0.212,0.099,-0.208,-0.06,0.003,-0.171
CHKA (UniProt P35790),0.012,-0.008,0.036,-0.018,0.001,-0.119,0.069,-0.188,0.005,-0.021
CNOT4 isoform 9 (UniProt O95628),-0.011,-0.022,,0.047,0.089,0.018,0.053,0.245,0.175,0.455
CLASP2 (UniProt O75122),0.089,-0.078,,0.082,-0.211,0.133,0.286,-0.106,,
CEP128 (UniProt Q6ZU80),,-0.163,,,0.199,0.158,,-0.037,0.141,-0.003
CKS2 (UniProt P33552),,0.125,,,0.116,-0.001,,-0.032,0.022,0.02
